Test results as given in PubChem BioAssay (NCATS).
Inconclusive results are not listed. Calls of active or inactive are those of the source. Unless noted, the call rests on the fitted dose curve; in most records, active means well fitted curve in either direction with a large enough effect (not every such curve was filed as active); inconclusive means small, poorly fitted or top-dose-only effect, or another doubt; inactive means flat fitted curve, though single readings scatter.

Tests used:
[1] = AP1 Signaling Pathway (AID 357); settings: ME-180 AP-1-bla reporter, EGF-induced, beta-lactamase ratio, 5 h; at 7.69 µM (top of the series) unless noted;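 further: ME-180 reporter cells stimulated with EGF at its EC50 level; on the % scale 0 is the no-effect control and ±100 the full control effect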
Procedure, shortened: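 Beta-lactamase reporter under AP-1 response element, ME-180 background. Stimulus: EC50 EGF. Compound exposure 5 h, 37 °C. Detection: CCF4, 2.5 h RT, 460/530 nm. Values: AC50 from titration.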

[2] = molecular target: Cytochrome P450 1A2 (Homo sapiens) (UniProt P05177); assay: p450-cyp1a2 (AID 410; calls by dose curve; further: potency means the concentration at half of the fitted maximal effect;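 on activity change, negative = inhibition: -100% = full effect of reference inhibitor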)
Sequence of Cytochrome P450 1A2 (Homo sapiens) (P05177 whole entry, looked up): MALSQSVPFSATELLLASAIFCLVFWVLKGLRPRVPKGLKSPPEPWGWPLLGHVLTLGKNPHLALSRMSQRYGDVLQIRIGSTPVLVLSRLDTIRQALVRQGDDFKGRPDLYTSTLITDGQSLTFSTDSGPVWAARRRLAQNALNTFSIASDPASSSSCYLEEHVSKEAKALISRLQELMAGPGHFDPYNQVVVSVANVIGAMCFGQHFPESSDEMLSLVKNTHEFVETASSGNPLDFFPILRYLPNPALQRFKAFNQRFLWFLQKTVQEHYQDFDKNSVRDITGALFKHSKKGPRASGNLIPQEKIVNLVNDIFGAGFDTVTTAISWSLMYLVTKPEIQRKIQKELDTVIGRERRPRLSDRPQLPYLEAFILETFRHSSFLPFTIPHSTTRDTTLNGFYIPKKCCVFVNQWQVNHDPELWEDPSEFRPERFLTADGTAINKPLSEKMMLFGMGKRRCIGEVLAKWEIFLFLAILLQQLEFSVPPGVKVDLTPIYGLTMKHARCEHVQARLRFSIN
Procedure, shortened: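 Read-out is luminescence from luciferin produced by CYP1A2 demethylation of Luciferin-ME (100uM, at Km). Detection reagent stopped the 60 min NADPH-dependent reaction; signals were normalized to 57 uM furafylline.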

[3] = NFAT Signaling Pathway (AID 444); settings: Jurkat NFAT-bla M1, carbachol, beta-lactamase ratio, 5 h; at 7.69 µM (top of the series) unless noted;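 further: carbachol stimulus at about its EC50 of 1 µM final; on the % scale 0 is the no-effect control and ±100 the full control effect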
Procedure, shortened: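 Jurkat cells with NFAT-driven β-lactamase reporter and co-expressed M1 receptor, stimulated with carbachol (final 1 uM, ~EC50), compound titration, 5 h at 37 °C. CCF4 loaded 1 h at RT; 460/530 nm ratio gave %activity and AC50.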

[4] = Stat Signaling Pathway (AID 446); settings: ME-180 (cervical carcinoma) SIE beta-lactamase reporter, IL-6 stimulated, 5 h; at 7.69 µM (top of the series) unless noted;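 further: ME-180 cervical cancer cells given 40 pM IL-6 alongside compound; SIE-controlled beta-lactamase reporter measured as 460/530 nm FRET emission ratio; on the % scale 0 is the no-effect control and ±100 the full control effect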
Procedure, shortened: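 Emission at 460 and 530 nm (excitation 405 nm) reports SIE-controlled beta-lactamase in ME-180 cells. Cells received compound with 40 pM IL-6 for 5 hrs at 37 C; data scaled between 300 pM IL-6 and 125 nM JAK-inhibitor controls.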

[5] = molecular target: Glucocorticoid receptor (Homo sapiens) (UniProt P04150); assay: GR-GFP Redistribution (AID 450;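 active means compounds whose dose series gives a full or clear partial fitted curve of increased nuclear translocation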; further: potency means the concentration at half of the fitted maximal effect); settings: U2OS GR-GFP nuclear translocation, laser cytometry, 2 h
Sequence of Glucocorticoid receptor (Homo sapiens) (P04150 whole entry, looked up, the tested form may be a part): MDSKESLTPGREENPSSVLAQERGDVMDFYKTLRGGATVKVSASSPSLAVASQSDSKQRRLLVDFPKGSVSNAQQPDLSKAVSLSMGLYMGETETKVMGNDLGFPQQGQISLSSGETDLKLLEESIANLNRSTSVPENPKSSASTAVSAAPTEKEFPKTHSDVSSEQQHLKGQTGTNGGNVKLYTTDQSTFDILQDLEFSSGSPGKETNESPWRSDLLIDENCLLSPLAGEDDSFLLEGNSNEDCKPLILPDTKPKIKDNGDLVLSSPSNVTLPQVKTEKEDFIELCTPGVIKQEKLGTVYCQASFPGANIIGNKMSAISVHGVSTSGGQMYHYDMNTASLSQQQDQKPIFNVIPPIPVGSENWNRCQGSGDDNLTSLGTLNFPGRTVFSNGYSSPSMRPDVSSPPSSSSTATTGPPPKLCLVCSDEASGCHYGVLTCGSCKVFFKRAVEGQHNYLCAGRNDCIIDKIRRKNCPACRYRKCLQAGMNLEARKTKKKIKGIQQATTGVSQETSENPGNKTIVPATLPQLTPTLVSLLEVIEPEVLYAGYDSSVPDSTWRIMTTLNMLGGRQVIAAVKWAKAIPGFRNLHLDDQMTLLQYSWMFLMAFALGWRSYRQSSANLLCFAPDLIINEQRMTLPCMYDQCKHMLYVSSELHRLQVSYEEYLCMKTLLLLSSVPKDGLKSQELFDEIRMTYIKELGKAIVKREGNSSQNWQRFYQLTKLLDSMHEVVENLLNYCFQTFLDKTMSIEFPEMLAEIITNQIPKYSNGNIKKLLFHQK

[6] = molecular target: Glucocorticoid receptor (Homo sapiens) (UniProt P04150); assay: GR-EFC Redistribution (AID 451; calls by dose curve; further: potency means the concentration at half of the fitted maximal effect); settings: CHO-K1 GR-EFC translocation, beta-gal luminescence, 2 h
Procedure, shortened: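 CHO-K1 cells expressing nuclear EA and GR-ED fragments of b-gal; compounds titrated up to 46 uM final, 2 h at 37 C. GR nuclear translocation read as complemented b-gal luminescence after 1 h RT detection.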

[7] = molecular target: Mitogen-activated protein kinase 10 (Mus musculus) (UniProt Q61831); assay: JNK3 AlphaScreen Assay (AID 530);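 further: kinase came from lysate of stimulated human HepG2 cells; signal reports phosphorylation of biotinylated GST-cJun 1-79 at Ser73 with 10 µM ATP; on the % scale 0 is the no-effect control and ±100 the full control effect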
Procedure, shortened: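 HepG2 lysate (IL-1b/TNFa pre-activated) + biotin-GST-cJun 1-79 + anti-pSer73 cJun; cpd titration, 15 min RT; ATP 10 uM start; Tris pH 7.6, MgCl2, DTT, vanadate; beads in EDTA buffer; AlphaScreen.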

[8] = molecular target: 3',5'-cyclic-AMP phosphodiesterase 4B (Homo sapiens) (UniProt Q07343); assay: qHTS Assay for Inhibitors of PDE-IV (AID 607; active means well fitted activation curve with a large enough effect in the main read-out, with a control signal flat, not every such curve was filed as active; further: % of control where 0% means no effect)
Sequence of 3',5'-cyclic-AMP phosphodiesterase 4B (Homo sapiens) (Q07343 whole entry, looked up): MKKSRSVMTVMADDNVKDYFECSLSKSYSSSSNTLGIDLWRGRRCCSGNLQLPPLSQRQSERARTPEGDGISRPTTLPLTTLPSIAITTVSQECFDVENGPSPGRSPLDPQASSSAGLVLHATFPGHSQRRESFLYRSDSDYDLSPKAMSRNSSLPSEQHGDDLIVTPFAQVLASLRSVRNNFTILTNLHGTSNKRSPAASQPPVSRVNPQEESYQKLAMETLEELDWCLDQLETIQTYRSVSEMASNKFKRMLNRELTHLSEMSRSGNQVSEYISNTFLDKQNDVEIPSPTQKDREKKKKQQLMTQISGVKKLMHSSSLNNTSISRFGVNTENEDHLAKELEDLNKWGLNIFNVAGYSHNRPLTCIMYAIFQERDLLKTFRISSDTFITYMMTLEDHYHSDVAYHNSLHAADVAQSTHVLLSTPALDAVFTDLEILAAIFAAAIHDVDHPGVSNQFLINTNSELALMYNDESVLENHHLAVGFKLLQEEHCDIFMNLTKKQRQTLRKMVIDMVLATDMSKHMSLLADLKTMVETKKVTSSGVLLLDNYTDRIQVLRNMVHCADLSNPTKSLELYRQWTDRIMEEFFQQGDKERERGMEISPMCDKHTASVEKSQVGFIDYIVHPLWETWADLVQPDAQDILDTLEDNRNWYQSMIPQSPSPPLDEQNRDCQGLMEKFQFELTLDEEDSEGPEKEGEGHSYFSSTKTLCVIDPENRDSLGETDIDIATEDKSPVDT
Procedure, shortened: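 The readout is membrane depolarisation from a cAMP-sensing CNG channel, detected with a potential dye at ex 535/em 590. Cells were HEK293-derived (endogenous PDE-IV) at 1000 cells/well, titrated up to 22.9 uM final.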

[9] = molecular target: Ubiquitin carboxyl-terminal hydrolase 1 (Homo sapiens) (UniProt O94782); assay: Inhibitors of USP1/UAF1: Pilot qHTS (AID 504865; active means well fitted curve in the direction sought with a large enough effect; an effect the other way counts as inactive or inconclusive;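 further: rhodamine fluorescence freed from ubiquitin-rhodamine substrate followed over time; top concentration of the series differs between compounds; on the % scale 0 is the no-effect control and ±100 the full control effect; nearly all actives have a fitted effect of over 35% in size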)
Sequence of Ubiquitin carboxyl-terminal hydrolase 1 (Homo sapiens) (O94782 whole entry, looked up): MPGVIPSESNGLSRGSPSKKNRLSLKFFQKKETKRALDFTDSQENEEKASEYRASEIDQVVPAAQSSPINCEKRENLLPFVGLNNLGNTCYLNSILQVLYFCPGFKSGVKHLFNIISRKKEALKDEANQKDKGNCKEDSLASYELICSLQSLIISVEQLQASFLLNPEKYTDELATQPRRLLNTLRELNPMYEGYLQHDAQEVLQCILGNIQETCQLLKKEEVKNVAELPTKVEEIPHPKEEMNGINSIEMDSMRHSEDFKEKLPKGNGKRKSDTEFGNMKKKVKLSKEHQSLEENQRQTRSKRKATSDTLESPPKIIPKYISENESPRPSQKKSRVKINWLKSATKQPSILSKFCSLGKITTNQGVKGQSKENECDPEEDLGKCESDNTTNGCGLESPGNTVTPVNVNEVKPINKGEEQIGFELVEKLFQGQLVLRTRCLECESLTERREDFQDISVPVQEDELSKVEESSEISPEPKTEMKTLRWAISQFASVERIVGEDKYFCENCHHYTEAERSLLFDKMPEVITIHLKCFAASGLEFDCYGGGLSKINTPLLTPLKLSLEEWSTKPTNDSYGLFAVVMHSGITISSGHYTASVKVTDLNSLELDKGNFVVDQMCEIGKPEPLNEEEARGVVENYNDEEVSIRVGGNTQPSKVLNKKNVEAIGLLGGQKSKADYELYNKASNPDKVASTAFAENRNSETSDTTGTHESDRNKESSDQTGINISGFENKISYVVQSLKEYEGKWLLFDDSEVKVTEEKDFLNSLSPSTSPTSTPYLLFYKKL
Procedure, shortened: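 USP1/UAF1 complex at 1 nM preincubated 15 min at room temperature with compound, then Ub-Rho substrate added at 150 nM final. Fluorescence (480/540 nm) read kinetically in 50 mM HEPES pH 7.8, 0.5 mM EDTA, 1 mM TCEP, 0.1 mg/ml BSA, 0.01% Tween-20.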

[10] = molecular target: Cytochrome P450 3A4 (Homo sapiens) (UniProt P08684); assay: qHTS Assay for Activators of Cytochrome P450 3A4 (AID 885; active means well fitted curve in the direction sought with a large enough effect; an effect the other way counts as inactive or inconclusive; further: nearly all actives have a fitted effect of over 65% in size)
Sequence of Cytochrome P450 3A4 (Homo sapiens) (P08684 whole entry, looked up): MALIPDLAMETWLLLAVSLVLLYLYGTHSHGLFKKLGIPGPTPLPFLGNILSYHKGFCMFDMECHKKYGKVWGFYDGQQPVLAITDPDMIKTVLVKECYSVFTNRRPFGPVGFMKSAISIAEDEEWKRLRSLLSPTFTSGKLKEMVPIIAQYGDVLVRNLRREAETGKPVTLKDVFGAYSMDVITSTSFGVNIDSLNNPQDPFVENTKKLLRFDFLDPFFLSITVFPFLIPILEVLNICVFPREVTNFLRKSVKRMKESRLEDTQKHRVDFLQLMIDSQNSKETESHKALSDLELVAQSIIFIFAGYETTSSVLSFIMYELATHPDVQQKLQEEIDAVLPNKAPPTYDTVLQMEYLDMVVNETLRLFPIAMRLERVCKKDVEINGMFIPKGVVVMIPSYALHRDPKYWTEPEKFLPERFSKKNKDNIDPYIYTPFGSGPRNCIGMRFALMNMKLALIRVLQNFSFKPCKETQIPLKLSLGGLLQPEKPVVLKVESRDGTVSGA
Procedure, shortened: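 Activators are scored by enhanced luminescence from CYP3A4 conversion of luciferin-PPXE (25uM, equal to KM) to luciferin, after 60 min at RT with an NADPH-regenerating system.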

COCCn1c(=O)c(-c2ccccc2)nc2cncnc21
inactive: activity change, negative = inhibition [1] -9.61% | activity change, negative = inhibition [3] -5.89% | activity, negative = inhibition [4] -10.2% | Potency [5] > 9.22 µM | Potency [6] > 46 µM | Potency [7] | Potency [8] | Potency [9]
active: Potency [2] 0.794 µM

CCNc1ncc2nc(-c3cn(C)c4ccccc34)c(=O)n(CCC#N)c2n1
active: Potency [2] 5.01 µM
inactive: activity change, negative = inhibition [1] -22.2% | activity change, negative = inhibition [3] -4.28% | activity, negative = inhibition [4] -12.7% | Potency [5] > 9.22 µM | Potency [6] > 46 µM | Potency [7] | Potency [10] | Potency [9]

CS(=O)(=O)N1CCC2(CC1)CN(c1ncccn1)C2
inactive: activity change, negative = inhibition [1] -16% | Potency [2] | activity change, negative = inhibition [3] -5.62% | activity, negative = inhibition [4] 6.56% | Potency [6] > 46 µM | Potency [7] | Potency [8] | Potency [10]

Cc1noc(C)c1C(=O)N1CCC[C@@]2(CCN(Cc3nccs3)C2)C1
inactive: activity change, negative = inhibition [1] -0.7% | Potency [2] | activity change, negative = inhibition [3] 9.88% | activity, negative = inhibition [4] -7.79% | Potency [7] | Potency [8] | Potency [10]

N#Cc1ccc(CN2CCCC3(CCN(C(=O)c4cc(C(F)(F)F)cc(C(F)(F)F)c4)CC3)C2)cc1
inactive: activity change, negative = inhibition [1] 16.4% | activity, negative = inhibition [4] -17.3% | Potency [6] > 46 µM | Potency [7] | Potency [8]

COc1ccc(-n2c(=O)c(-c3cccc(F)c3)nc3cncnc32)cc1
active: Potency [2] 3.98 µM
inactive: activity change, negative = inhibition [1] -4.56% | activity change, negative = inhibition [3] 7.82% | activity, negative = inhibition [4] -17.1% | Potency [5] > 9.22 µM | Potency [6] > 46 µM | Potency [7] | Potency [8] | Potency [10] | Potency [9]

Fc1ccc(Nc2ncnc3ccc(-c4ccoc4)cc23)cc1
inactive: activity change, negative = inhibition [3] 10.4% | activity, negative = inhibition [4] -22.9% | Potency [5] > 46 µM | Potency [6] > 46 µM | Potency [7] | Potency [10] | Potency [9]
active: Potency [2] 1 µM

COc1ccc(C(=O)N2CCC[C@@]3(CCN(Cc4ccccc4OC)C3)C2)cc1
inactive: activity change, negative = inhibition [1] 11.7% | activity change, negative = inhibition [3] -18.6% | activity, negative = inhibition [4] 5.47% | Potency [6] > 46 µM | Potency [7] | Potency [8]

CC(=O)OC1CCC23CC1(C)CCC2C(C)(C)CC3OC(C)=O (stereo not given)
inactive: Potency [10]

O=C(Oc1ccccc1)N1CCC2(CCCN(c3cccc(-c4ccccc4)c3)C2)CC1
inactive: Potency [2] | activity change, negative = inhibition [3] -27.7% | activity, negative = inhibition [4] 2.68% | Potency [6] > 46 µM | Potency [7] | Potency [8]

Cc1ccccc1-c1cc(N(C)Cc2ccco2)ncn1
active: Potency [2] 3.98 µM
inactive: activity change, negative = inhibition [1] 7.17% | activity, negative = inhibition [4] 8.71% | Potency [5] > 46 µM | Potency [6] > 46 µM | Potency [7] | Potency [8] | Potency [9]

COc1cccc(-c2cc(NCc3ccccc3)ncn2)c1
inactive: activity change, negative = inhibition [1] -18.4% | activity change, negative = inhibition [3] 13.6% | activity, negative = inhibition [4] -5.77% | Potency [5] > 46 µM | Potency [6] > 46 µM | Potency [7] | Potency [10] | Potency [9]
active: Potency [2] 2 µM

O=c1c(-c2cccc(Cl)c2)nc2cncnc2n1Cc1ccccc1Cl
active: Potency [2] 2 µM
inactive: activity change, negative = inhibition [1] 15.6% | activity, negative = inhibition [4] -2.1% | Potency [5] > 9.22 µM | Potency [6] > 46 µM | Potency [10]

COc1cccc(Cn2c(=O)c(-c3cc(F)cc(F)c3)nc3cnc(N4CCNCC4)nc32)c1
inactive: Potency [2] | Potency [5] > 9.22 µM | Potency [6] > 46 µM | Potency [8] | Potency [10]
active: activity change, negative = inhibition [1] 117% [activator] | activity change, negative = inhibition [3] 225% [activator]

COc1ccc(-c2nc3cnc(OC)nc3n(-c3ccc(OC)cc3)c2=O)cc1
inactive: activity change, negative = inhibition [1] -4.28% | activity change, negative = inhibition [3] 5.9% | activity, negative = inhibition [4] -4.51% | Potency [5] > 9.22 µM | Potency [6] > 46 µM | Potency [7] | Potency [8] | Potency [10] | Potency [9]
active: Potency [2] 0.316 µM

COc1ccc2[nH]cc(CCNc3nc(-c4ccc(C(=O)N(C)C)cc4)nc4ccccc34)c2c1
active: Potency [2] 15.8 µM
inactive: Potency [5] > 46 µM | Potency [6] > 46 µM | Potency [7] | Potency [8] | Potency [10] | Potency [9]

COCCn1c(=O)c(C)nc2cncnc21
active: Potency [2] 15.8 µM
inactive: activity change, negative = inhibition [1] -8.48% | activity change, negative = inhibition [3] 3.43% | activity, negative = inhibition [4] -7.75% | Potency [5] > 9.22 µM | Potency [6] > 46 µM | Potency [7] | Potency [8] | Potency [9]
